Active and inactive are the calls of the source. Unless noted, the rule behind the calls is not given here.
Experiments:
[1] = resazurin metabolic signal in HepG2 cells – cell-based, resazurin fluorescence, 24 h, PK04 Diversity Set, profiling panel (AID 1172); details: HepG2 viability, higher = more signal
[2] = budding yeast growth changes without added modifier – OD600, strain BY4716, 24 h, basal condition, primary screen (AID 1173); details: S. cerevisiae BY4716 growth, OD600, 24 h; higher = more signal, called active from +8 up or from −8 down
[3] = viability profiling in MM1S myeloma cells – cell-based, resazurin fluorescence, basal, 24 h, PK04 Diversity Set, profiling panel (AID 1174); details: higher = more signal, called active from +8 up or from −8 down;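 note: MM1S multiple myeloma cell line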
[4] = biological target: Dihydroorotate dehydrogenase (quinone), mitochondrial (Plasmodium falciparum (isolate 3D7)) (UniProt Q08210); assay: inhibition of P. falciparum DHODH – biochemical, C-terminal His tag, absorbance 600 nm, primary screen (AID 1175); details: PfDHODH enzyme, DCIP absorbance 600 nm; higher = more signal, called active from +8 up or from −8 down;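 note: recombinant parasite enzyme with a five histidine tag at its C terminus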
Chain of Dihydroorotate dehydrogenase (quinone), mitochondrial (Plasmodium falciparum (isolate 3D7)) (Q08210 whole entry, looked up): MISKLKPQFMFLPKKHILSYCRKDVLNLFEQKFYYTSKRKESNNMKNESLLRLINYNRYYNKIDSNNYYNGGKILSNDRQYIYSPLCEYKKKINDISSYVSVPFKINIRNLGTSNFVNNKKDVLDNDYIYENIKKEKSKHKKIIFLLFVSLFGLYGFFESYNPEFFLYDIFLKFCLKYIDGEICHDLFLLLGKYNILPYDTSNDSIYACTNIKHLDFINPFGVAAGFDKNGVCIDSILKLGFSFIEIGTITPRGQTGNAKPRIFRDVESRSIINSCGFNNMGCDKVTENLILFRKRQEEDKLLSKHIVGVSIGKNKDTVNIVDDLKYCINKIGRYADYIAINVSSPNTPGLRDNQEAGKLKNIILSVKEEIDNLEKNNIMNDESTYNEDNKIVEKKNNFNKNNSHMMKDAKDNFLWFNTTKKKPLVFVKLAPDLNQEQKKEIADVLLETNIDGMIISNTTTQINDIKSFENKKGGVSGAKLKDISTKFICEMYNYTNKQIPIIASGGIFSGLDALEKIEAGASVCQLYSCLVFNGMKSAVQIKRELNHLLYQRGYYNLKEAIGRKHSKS

[5] = inhibition of PAO1 biofilm formation – strain PAO1, LB-PBS medium, absorbance 600 nm, primary screen (AID 1176); details: P. aeruginosa PAO1 growth/biofilm, A600, 12 h; higher = more signal
[6] = growth modulation of vineyard yeast isolate – strain RM11-1a, OD600, basal, 24 h, primary screen (AID 1177);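 note: cultures grown under basal conditions with no added stressor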; details: S. cerevisiae RM11-1a growth, OD600, 24 h; higher = more signal, called active from +8 up or from −8 down
[7] = growth of efflux-deficient E. coli DRC39 – strain DRC39, OD650, 24 h, E. coli filamentation inducers, primary screen (AID 1178);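 note: growth measured as culture turbidity by optical density at 650 nm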; details: E. coli DRC39 acrAB, higher = more signal, called active from +8 up or from −8 down
[8] = growth of efflux-deficient E. coli DRC39 – strain DRC39, OD650, 48 h, E. coli filamentation inducers, primary screen (AID 1179);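 note: screen aims at cell division blockers that make cells filament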; details: E. coli DRC39 delta-acrAB growth, higher = more signal, called active from +8 up or from −8 down
[9] = viability profiling in RPMI8226 myeloma cells – cell-based, resazurin fluorescence, basal, 24 h, PK04 Diversity Set, profiling panel (AID 1180); details: higher = more signal;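 note: RPMI8826 multiple myeloma cell line at 5000 cells per well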
[10] = biological target: E3 ubiquitin-protein ligase XIAP (Homo sapiens) (UniProt P98170); assay: small molecules binding XIAP protein – biophysical, small-molecule microarray, fluorescence 635 nm, primary screen (AID 1181); details: higher = more signal;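 note: score merges 667 nm emission and signal to noise over triplicate slides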
Chain of E3 ubiquitin-protein ligase XIAP (Homo sapiens) (P98170 whole entry, looked up, the tested form may be a part): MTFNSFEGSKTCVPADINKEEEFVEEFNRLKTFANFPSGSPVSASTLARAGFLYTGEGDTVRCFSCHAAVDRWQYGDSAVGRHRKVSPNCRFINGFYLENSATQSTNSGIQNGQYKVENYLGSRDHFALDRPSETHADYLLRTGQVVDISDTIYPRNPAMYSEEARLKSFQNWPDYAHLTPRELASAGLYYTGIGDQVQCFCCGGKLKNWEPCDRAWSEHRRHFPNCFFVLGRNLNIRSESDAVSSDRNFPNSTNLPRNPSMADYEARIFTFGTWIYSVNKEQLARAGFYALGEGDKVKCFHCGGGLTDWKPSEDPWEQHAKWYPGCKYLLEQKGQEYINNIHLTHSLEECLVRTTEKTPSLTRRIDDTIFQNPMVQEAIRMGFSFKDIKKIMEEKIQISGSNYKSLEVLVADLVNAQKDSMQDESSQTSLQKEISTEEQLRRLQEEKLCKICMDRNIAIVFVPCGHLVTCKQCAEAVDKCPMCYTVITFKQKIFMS

[11] = test system: XIP peptide (Xip251-270) binding; assay: XIP fragment 251-270 binding compounds – biochemical, small-molecule microarray, fluorescence 635/667 nm, 0.1 µg/mL protein, primary screen (AID 1182); details: fluorescent protein binding, 635 nm, higher = more signal, called active from +8 up or from −8 down
XIP peptide (Xip251-270) = assay: compounds binding XIP fragment 251-270 – biochemical, small-molecule microarray, fluorescence 635/667 nm, 0.5 µg/mL protein, primary screen (AID 1183); details: fluorescence 635 nm, higher = more signal
[12] = blood-stage malaria parasite viability loss – strain 3D7, DAPI fluorescence, 100 nL, primary screen (AID 1184);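 note: parasites grown inside human red blood cells in medium with human serum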; details: P. falciparum 3D7 growth, 3 d, higher = more signal
[13] = biological target: Homeobox protein Hox-A13 (Mus musculus) (UniProt Q62424); assay: disruptors of Hoxa13 oligonucleotide interaction – biochemical, fluorescence polarization, labeled oligonucleotide, primary screen (AID 1185); details: Hoxa13:DNA binding, 15 min, higher = more signal, called active from +8 up or from −8 down
Chain of Homeobox protein Hox-A13 (Mus musculus) (Q62424 whole entry, looked up): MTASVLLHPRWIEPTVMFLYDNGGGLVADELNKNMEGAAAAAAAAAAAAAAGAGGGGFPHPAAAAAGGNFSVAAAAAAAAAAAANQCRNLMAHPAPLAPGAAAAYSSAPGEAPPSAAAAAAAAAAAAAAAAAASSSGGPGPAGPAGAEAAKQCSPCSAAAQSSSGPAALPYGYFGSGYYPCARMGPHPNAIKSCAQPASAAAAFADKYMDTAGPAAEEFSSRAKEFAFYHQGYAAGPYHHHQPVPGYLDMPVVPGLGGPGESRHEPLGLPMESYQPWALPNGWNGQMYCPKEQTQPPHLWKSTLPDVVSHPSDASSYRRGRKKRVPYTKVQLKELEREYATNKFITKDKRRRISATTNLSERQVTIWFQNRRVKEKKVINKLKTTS

[14] = blockers of DNA damage checkpoint Chk1 activation – imaging, HeLa, hydroxyurea, phospho-Chk1 antibody, percent positive cells, primary screen (AID 1186); details: hydroxyurea-induced phospho-Chk1 immunofluorescence imaging, higher = more signal
[15] = blockers of DNA damage checkpoint Chk1 activation – imaging, HeLa, hydroxyurea, phospho-Chk1 nuclear intensity, primary screen (AID 1187); details: hydroxyurea-induced phospho-Chk1 immunofluorescence imaging, higher = more signal

Row | SMILES | z-score [1] | z-score [2] | z-score [3] | composite z-score [4] | z-score [5] | z-score [6] | z-score [7] | z-score [8] | z-score [9] | composite z-score [10] | composite z-score [11] | composite z-score (XIP peptide (Xip251-270)) | z-score [12] | z-score [13] | z-score [14] | z-score [15]
1 | Cc1ccc(S(=O)(=O)N2[C@@H](c3ccccc3)C(C(=O)O)=CC[C@H]2c2ccc(C#N)cc2)cc1 | -0.847 | -0.647 (inactive) | -1.35 (inactive) | 0.0114 (inactive) | 0.0794 (inactive) | 0.11 (inactive) | -0.674 (inactive) | -0.841 (inactive) | -1.28 | 0.15 | 0.556 (inactive) | 0.848 | -1.26 | -6.06 (inactive) | 0.0247 (inactive) | -0.206 (inactive)
2 | C=CCC(OC(C)=O)[C@@H]1[C@@H](N(Cc2ccc(-c3cccc(C(F)(F)F)c3)o2)C(=O)c2cccc3ccccc23)c2cc(OCCCO)ccc2N1C(=O)c1ccc2ccccc2n1 (stereo partly drawn) | -0.892 | -0.606 (inactive) | -0.864 (inactive) | 0.995 (inactive) | -0.51 (inactive) | 0.356 (inactive) | 0.249 (inactive) | -0.195 (inactive) | -0.804 | -0.227 | -0.279 (inactive) | -0.0301 | -2.15 | -2.09 (inactive) | -0.131 (inactive) | 0.228 (inactive)
3 | C=CCC(OC(C)=O)[C@@H]1[C@@H](N(Cc2ccc(-c3ccccc3)cc2)C(=O)c2ccc(-c3ccccc3)cc2)c2cc(OCCCO)ccc2N1C(=O)c1ccc2ccccc2n1 (stereo partly drawn) | 1.16 | -0.599 (inactive) | 1.3 (inactive) | -0.149 (inactive) | 0.149 (inactive) | -0.354 (inactive) | 0.348 (inactive) | 0.308 (inactive) | 1.13 | -0.0103 | -0.649 (inactive) | 0.119 | -0.273 | -0.983 (inactive) | 0.0922 (inactive) | 0.352 (inactive)
4 | COCCOC(=O)N1C(=O)[C@@]2(c3cc(C#CCC(C(=O)OC)C(=O)OC)ccc31)[C@H](C(=O)N1CCCCCCC1)[C@H]1C(=O)O[C@H](c3ccccc3)[C@H](c3ccccc3)N1[C@@H]2c1ccccc1OCCO | 0.194 | 0.63 (inactive) | 0.683 (inactive) | 0.256 (inactive) | 1.45 (inactive) | 1.62 (inactive) | -0.82 (inactive) | -1.29 (inactive) | 0.0277 | 0.212 | 2.48 (inactive) | 0.483 | -2.4 | 4.77 (inactive) | 0.122 (inactive) | 0.0392 (inactive)
5 | CCCC[C@H]1OB(O)C[C@H]2C1=C(COC)C[C@H]1C(=O)C=CC(=O)[C@H]12 | -0.796 | -3.96 (inactive) | -0.203 (inactive) | -2.14 (inactive) | 1.52 (inactive) | 0.0887 (inactive) | 1.13 (inactive) | 0.756 (inactive) | -0.0072 | -0.0238 | 0.473 (inactive) | 0.407 | -1.09 | -6.74 (inactive) | -0.591 (inactive) | -0.434 (inactive)
6 | CN1C=C(C(=O)OCCS(C)(=O)=O)C(C(=O)OCCS(C)(=O)=O)=CC(CCCO)=CC1c1ccc(CN2CCCC2)cc1 (stereo not drawn) | -0.533 | -2.02 (inactive) | 0.0555 (inactive) | -0.379 (inactive) | 0.719 (inactive) | 0.27 (inactive) | 0.364 (inactive) | 0.121 (inactive) | 0.274 | -0.0525 | 0.629 (inactive) | 0.694 | -2.24 | -4.07 (inactive) | 0.266 (inactive) | -0.0538 (inactive)
7 | COc1cc(OC)c(C(O)C2C=CC3C(=O)N(c4ccccc4)C(=O)C3N2Nc2ccccc2F)cc1Br (stereo not drawn) | -0.384 | -1.22 (inactive) | -0.898 (inactive) | -0.92 (inactive) | 1.32 (inactive) | 0.298 (inactive) | -0.529 (inactive) | -0.595 (inactive) | -2.08 | 0.0245 | 0.166 (inactive) | 0.758 | 1.74 | -1.47 (inactive) | 0.195 (inactive) | -0.0782 (inactive)
8 | COc1ccc(CCNC(=O)[C@@H]2c3ccccc3C(=O)N(CC34CC5CC(CC(C5)C3)C4)[C@H]2c2ccc(CO)cc2)cc1 | 0.556 | -0.547 (inactive) | -1.05 (inactive) | 0.12 (inactive) | 0.565 (inactive) | -0.134 (inactive) | 0.517 (inactive) | 0.119 (inactive) | 0.618 | 0.399 | 1.92 (inactive) | 0.55 | -2.14 | -4.4 (inactive) | -0.0198 (inactive) | 0.432 (inactive)
9 | [N-]=[N+]=NCc1ccccc1C[C@@]1(C(=O)O)N=C(c2ccc(OCCCO)cc2)O[C@@H]1c1ccccc1CN=[N+]=[N-] | 1.86 | -4 (inactive) | 0.781 (inactive) | -1.62 (inactive) | -0.608 (inactive) | -0.916 (inactive) | 0.274 (inactive) | 0.697 (inactive) | 1.03 | 0.209 | 0.673 (inactive) | 0.512 | 0.107 | -5.11 (inactive) | -0.199 (inactive) | -0.026 (inactive)
10 | CC(C)C(=C=CC[C@@H](O)c1ccccc1OCCO)C[C@@H](O)c1cc(Cl)cc(Cl)c1O | -0.563 | -4.12 (inactive) | -1.35 (inactive) | -2.32 (inactive) | 0.354 (inactive) | 0.184 (inactive) | -0.501 (inactive) | -0.796 (inactive) | -0.932 | -0.232 | 1.25 (inactive) | 0.748 | -1.39 | -3.09 (inactive) | -0.059 (inactive) | 0.189 (inactive)
11 | NC(=O)[C@@]1(CCS(=O)(=O)c2ccccc2)COC(c2ccc(OCCCO)cc2)=N1 | -0.285 | 0.511 (inactive) | -1.34 (inactive) | -0.809 (inactive) | -0.304 (inactive) | 0.0637 (inactive) | -0.223 (inactive) | 0.491 (inactive) | -0.318 | 0.291 | -0.377 (inactive) | -0.395 | 0.605 | -4.75 (inactive) | -0.511 (inactive) | -1.12 (inactive)
12 | CN1C(=O)[C@]2(CCS(=O)(=O)c3ccccc3)N=C(c3ccc(OCCCO)cc3)O[C@@H]2c2ccccc21 | -0.0688 | 0.902 (inactive) | -0.101 (inactive) | 0.349 (inactive) | -0.0279 (inactive) | 2.34 (inactive) | 0.124 (inactive) | -0.687 (inactive) | -1.02 | 0.0506 | 2.2 (inactive) | 0.897 | -2.32 | -5.03 (inactive) | -0.122 (inactive) | 0.271 (inactive)
13 | CO[C@H]1O[C@H](CO)[C@@H](OC(=O)Nc2ccc(C(F)(F)F)cc2)[C@H](OC(=O)Nc2ccccc2-c2ccccc2)[C@@H]1OC(=O)Nc1ccccc1-c1ccccc1 | -0.889 | 0.28 (inactive) | -1.74 (inactive) | 0.0823 (inactive) | 0.77 (inactive) | 1.21 (inactive) | -1 (inactive) | 0.0484 (inactive) | -0.94 | -0.184 | 1.39 (inactive) | 0.827 | -2.28 | -4.13 (inactive) | 0.206 (inactive) | 0.0324 (inactive)
14 | COc1cccc(C[C@H]2C[C@@H](CO[Si](C(C)C)(C(C)C)C(C)C)N3C(=O)[C@@]4(C(C)=O)O[C@@]23[C@@H]2C(=O)N(C)C(=O)[C@@H]24)c1 | 0.65 | 0.294 (inactive) | -0.494 (inactive) | 0.0539 (inactive) | 0.82 (inactive) | 0.993 (inactive) | -0.493 (inactive) | -0.638 (inactive) | -0.334 | 0.0082 | 0.234 (inactive) | 0.61 | -1.75 | -3.39 (inactive) | -0.365 (inactive) | -0.482 (inactive)
15 | O=C1NC(=O)C2C1C=CC(C(O)c1cccc(O)c1)N2Nc1ccc(Cl)cc1Cl (stereo not drawn) | -1.79 | -13.3 (active) | -1.31 (inactive) | 1.03 (inactive) | 0.695 (inactive) | 0.915 (inactive) | -0.526 (inactive) | -3.39 (inactive) | -1.69 | -0.039 | -0.186 (inactive) | 0.199 | -0.0722 | -5.1 (inactive) | 0.684 (inactive) | 0.194 (inactive)
16 | COCCOC(=O)N1C(=O)[C@@]2(c3cc(C#CC4(O)CCCCCC4)ccc31)[C@H](c1ccc(OCCO)cc1)N1[C@H](c3ccccc3)[C@H](c3ccccc3)OC(=O)[C@H]1[C@@H]2C(=O)N1CCCCCCC1 | -0.768 | 0.973 (inactive) | -0.418 (inactive) | 0.0448 (inactive) | 1.16 (inactive) | 2.11 (inactive) | -2.2 (inactive) | -1.8 (inactive) | 0.0982 | -0.151 | 0.662 (inactive) | 0.743 | -2.43 | -13.3 (active) | -0.0238 (inactive) | 0.222 (inactive)
17 | CC(C)CNC(=O)[C@@H]1c2ccccc2C(=O)N(Cc2ccccc2Cl)[C@H]1c1ccc(CO)cc1 | 0.611 | -0.161 (inactive) | 0.552 (inactive) | -0.0116 (inactive) | 0.0435 (inactive) | -0.239 (inactive) | 0.219 (inactive) | 0.303 (inactive) | 0.943 | 0.199 | 0.0394 (inactive) | 0.8 | 0.134 | -1.47 (inactive) | 0.0107 (inactive) | 0.499 (inactive)
18 | COC(=O)[C@@]1(Cc2ccccc2)[C@H]2c3cc(C(=O)N4CCCC4)n(Cc4ccc(C(F)(F)F)nc4)c3C[C@H]2CN1C(=O)c1ccccc1 | 0.0826 | 1.18 (inactive) | -0.335 (inactive) | -0.559 (inactive) | -0.374 (inactive) | 0.151 (inactive) | 0.018 (inactive) | -0.815 (inactive) | -0.578 | 0.0558 | -0.0699 (inactive) | 0.723 | -1.11 | -3.13 (inactive) | -0.0659 (inactive) | 0.114 (inactive)

Source: PubChem BioAssay
